# Laboratory results published in ChEMBL document CHEMBL3988442, “University of Dundee, Small-Polar-MMV Screening Library” (2021).
# Out of some 69,000 compounds screened, about 1,000 (1.4%) showed an effect of 50% or more. This is one part of a sample in which strong results are shown more often than they occur.
# Test system: Leishmania donovani
# Assay: Leishmania intramacrophage assay
# Assay type: functional, organism-based
# Design: scale not given: in the data most compounds retested in dose-response had high values
compound,measurement,setting,value
CO[C@H]1CCN(Cc2ccoc2)C[C@@H]1Cc1ccccc1.O=C(O)C(F)(F)F,Percent Effect,"30.3 µM, […]",25.61%
COc1c(C)cnc(CSc2nnc(NC3CC3)s2)c1C,Percent Effect,"30.3 µM, […]",13.54%
O=C(NCC(=O)N1CCCC(c2ccccc2)CC1)c1ccoc1 (centres undefined),Percent Effect,30 µM,24.45%
O=C([C@H]1CCCO1)N1CCc2ncc(CN3CCOCC3)n2CC1,Percent Effect,"30.3 µM, […]",32.4%
Cc1cnn(CC(C)NCc2ccc(OCC(N)=O)cc2)c1 (centres undefined),Percent Effect,30 µM,8.68%
Cc1ccc2[nH]c(CN3CC[C@@H](N4CCN(C)CC4)[C@H](O)C3)c(C)c2c1,Percent Effect,"30.3 µM, […]",23.41%
Cc1c(CN2CC[C@@H](N3CCC(O)CC3)[C@H](O)C2)[nH]c2ccc(Cl)cc12,Percent Effect,"30.3 µM, […]",82.7%
Cc1c(CN2CC[C@@H](N3CCC(O)CC3)[C@H](O)C2)[nH]c2ccc(F)cc12,Percent Effect,"30.3 µM, […]",26.65%
O=C(c1ccc(S(=O)(=O)NCc2ccon2)cc1)N1CCOCC1,Percent Effect,"30.3 µM, […]",0.2735%
CCOc1ccc(-c2c(-c3ccccc3)ncn2C2CCNC2)cn1 (centres undefined),Percent Effect,"30.3 µM, […]",76.3%
Oc1ccc(-c2c(-c3ccccc3)ncn2C2CCNC2)cc1 (centres undefined),Percent Effect,"30.3 µM, […]",-26.99%
Cc1nc[nH]c1-c1c(-c2ccccc2)ncn1C1CCNC1 (centres undefined),Percent Effect,"30.3 µM, […]",-1.128%
Cc1nc(C)n(CC2CCCN(c3ncnc4sccc34)C2)n1 (centres undefined),Percent Effect,"30 µM, 30.03 µM",-10.34%
CCc1nc(CN2CCCN(c3ncnc4ccsc34)CC2)no1,Percent Effect,"30.3 µM, […]",27.83%
Cc1nc(C)n(CC2CCCN(c3ncnc4c3CCC4)C2)n1 (centres undefined),Percent Effect,"30 µM, 30.03 µM",28.07%
Cc1nc(C)n(CC2CCCN(c3ncnc4[nH]ccc34)C2)n1 (centres undefined),Percent Effect,"30 µM, 30.03 µM",52.77%
Cc1nc(C)n(CC2CCCN(c3ncnc4ccccc34)C2)n1 (centres undefined),Percent Effect,30 µM,54.57%
CCc1nc(CN2CCCN(c3ncnc4ccccc34)CC2)no1,Percent Effect,"30 µM, 30.03 µM",55.68%
Cc1nc(C)n(CC2CCCN(c3ncnc4ccsc34)C2)n1 (centres undefined),Percent Effect,"30 µM, 30.03 µM",35.24%
Cc1nc(CN2CCN(c3ncnc4ccccc34)CC2)no1,Percent Effect,"30.3 µM, […]",19.7%
Cc1nc(C)n(CC2CN(c3ncnc4[nH]ccc34)CCO2)n1 (centres undefined),Percent Effect,"30 µM, 30.03 µM",-5.028%
COCC1CN(C(=O)COc2ccccc2C)Cc2ncn(C)c21.O=C(O)C(F)(F)F (centres undefined),Percent Effect,"30.3 µM, […]",12.02%
Cc1ccc(CN2CCn3c(COc4cccnc4)cnc3C2C)o1.O=C(O)C(F)(F)F.O=C(O)C(F)(F)F (centres undefined),Percent Effect,"30.3 µM, […]",-4.64%
CCCn1cc(C(=O)N[C@H]2CC[C@H](n3cnnc3)CC2)c(C)n1,Percent Effect,"30.3 µM, […]",11.19%
O=C(O)C(F)(F)F.O=S(=O)(c1cccs1)N1CC[C@H]2[C@H]1CCN2c1ncccn1,Percent Effect,"30.3 µM, […]",-1.813%
Cc1csc(CN2C[C@@H]3CN(CC4CCOCC4)CCO[C@@H]3C2)n1,Percent Effect,"30.3 µM, […]",53.9%
Cc1ccc(CN2C[C@@H]3CN(CC4CCOCC4)CCO[C@@H]3C2)s1.O=C(O)C(F)(F)F.O=C(O)C(F)(F)F,Percent Effect,"30.3 µM, […]",24.65%
Cc1csc(CN2C[C@@H]3CN(S(C)(=O)=O)CCO[C@@H]3C2)n1,Percent Effect,"30.3 µM, […]",20.2%
Cc1nc(C(=O)N2CCCC2c2cncc(CN3CCCC3)n2)co1 (centres undefined),Percent Effect,"30.3 µM, […]",16.43%
COc1ccc(CC(=O)N2CCCC(n3nc(C)cc3C)C2)cc1F (centres undefined),Percent Effect,30 µM,18.37%
Cc1cs/c(=N/C(=O)c2csc(NCC(C)C)n2)[nH]1,Percent Effect,"30.3 µM, […]",8.971%
Cc1[nH]/c(=N\C(=O)c2csc(NC3CCCC3)n2)sc1C,Percent Effect,"30.3 µM, […]",100.1%
CCN(CC)C(=O)CCCNC(=O)c1csc(NC2CC2)n1,Percent Effect,"30.3 µM, […]",-2.373%
CC(C)(C)[S+]([O-])CCNC(=O)c1csc(NC2CC2)n1 (centres undefined),Percent Effect,"30.3 µM, […]",-31.46%
Cc1[nH]/c(=N\C(=O)c2csc(NCC(C)C)n2)sc1C,Percent Effect,"30 µM, 30.03 µM",87.72%
Cc1[nH]/c(=N\C(=O)c2csc(NC3CC3)n2)sc1C,Percent Effect,"30 µM, 30.03 µM",70.25%
CC(C)CNc1nc(C(=O)/N=c2\[nH]nc(C(C)(C)C)s2)cs1,Percent Effect,"30 µM, 30.03 µM",-9.293%
CN1CCN(C(=O)CCc2cc(Br)cs2)CC1,Percent Effect,"30.3 µM, […]",1.944%
O=C(Cc1ccsc1)N1CCN(CC2CC2)c2ncccc2C1.O=C(O)C(F)(F)F,Percent Effect,"30.3 µM, […]",13.41%
CC(C)c1cc(C(F)(F)F)n2nc(C3CCN(S(C)(=O)=O)C3)cc2n1 (centres undefined),Percent Effect,"30.3 µM, […]",14.63%
COc1ccc2[nH]cc(C(=O)N3C[C@@H](O)[C@H](N4CCOCC4)C3)c2c1,Percent Effect,"30.3 µM, […]",10.77%
COc1ccccc1OCc1cc(C(=O)N2CCOCC2CO)n[nH]1 (centres undefined),Percent Effect,"30.3 µM, […]",28.86%
CCc1ccc(CN(Cc2ccccc2)CC(C)CO)nc1 (centres undefined),Percent Effect,"30.3 µM, […]",7.862%
CC(C)OCCN1CCN(C(C)c2nc(C3CC3)no2)CC1 (centres undefined),Percent Effect,30 µM,6.668%
CC(c1nc(C2CC2)no1)N1CCN(CCS(C)(=O)=O)CC1 (centres undefined),Percent Effect,"30.3 µM, […]",50.3%
COCCN1CCN(C(C)c2nc(C3CC3)no2)CC1 (centres undefined),Percent Effect,30 µM,-7.952%
Clc1snnc1CN1CCN(c2nccs2)CC1,Percent Effect,"30.3 µM, […]",-11.24%
COc1ccccc1CC(=O)NS(C)(=O)=O,Percent Effect,"30 µM, 30.03 µM",11.96%
COc1ccccc1CC(C)CC(=O)O (centres undefined),Percent Effect,"30.3 µM, […]",41.22%
CCC(CC(=O)NS(=O)(=O)C(C)C)c1ccccc1 (centres undefined),Percent Effect,"30.3 µM, […]",-1.743%
COc1ccccc1CC(C)CC(=O)N(C)Cc1cc(C)on1 (centres undefined),Percent Effect,"30.3 µM, […]",6.655%
COc1ccccc1CC(C)CC(=O)NC(C)C (centres undefined),Percent Effect,"30.3 µM, […]",59.88%
COc1ccccc1CC(C)CC(=O)NS(=O)(=O)C(C)C (centres undefined),Percent Effect,"30.3 µM, […]",63.27%
Cc1cc(NC(=O)NCC(c2ccccc2)N2CCOCC2)n(C)n1 (centres undefined),Percent Effect,30 µM,18.5%
C1CC(CN2CCO[C@H]3[C@H](OCC4CC4)CC[C@@H]32)CCO1.O=C(O)C(F)(F)F,Percent Effect,"30 µM, 30.03 µM",5.211%
Cc1ccc(NC(=O)CC2Cn3ncnc3NC2=O)cc1C (centres undefined),Percent Effect,"30.3 µM, […]",22.77%
CN1CCOCC12CCN(c1ccc(C#N)cc1)CC2.O=C(O)C(F)(F)F,Percent Effect,"30.3 µM, […]",14.66%
COc1ccc(C2CCCN2C(=O)c2csc(NC(C)=O)n2)cc1 (centres undefined),Percent Effect,"30 µM, 30.03 µM",22.16%
Cc1cc(C(=O)NCCc2nc3c(s2)CCCC3)n(C)n1,Percent Effect,"30.3 µM, […]",29.87%
O=C1CCc2cc(-c3csc(CCN4CCOC4=O)n3)c(F)cc2N1,Percent Effect,"30.3 µM, […]",-11.05%
CC(C)c1nc(C2CCCN(C(=O)c3ccc4c(c3)COC4)C2)no1 (centres undefined),Percent Effect,30 µM,33.04%
Cc1occc1CNC(=O)C1(C)CCCN1C(=O)c1ccccc1 (centres undefined),Percent Effect,"30.3 µM, […]",-78.28%
Cc1occc1CNC(=O)C1(C)CCCN(C(=O)c2ccccc2)C1 (centres undefined),Percent Effect,"30.3 µM, […]",52.94%
CC(C)C(=O)N1CCC12CCCN(C(=O)c1ccccc1)C2 (centres undefined),Percent Effect,"30.3 µM, […]",9.102%
